Common to all, as to experiment: NCI-60 one-dose screen, 48 h (100 = growth as untreated, 0 = no growth, -100 = all killed)
In one assay the test system is DU-145 prostate. Conditions: 10 µM unless noted.
Another assay concerns K-562 leukemia. Particulars: 10 µM unless noted.
Another assay has as its system MALME-3M melanoma. Conditions: 10 µM unless noted.
The subject of the next assay is MDA-MB-231 breast. Conditions: 10 µM unless noted.
The next assay has as its system RXF 393 renal. Conditions: 10 µM unless noted.
In the next assay the test system is SF-268 CNS. Particulars: 10 µM unless noted.
In the next assay the test system is SF-295 CNS. Particulars: 10 µM unless noted.
Another assay relates to SF-539 CNS. Conditions: 10 µM unless noted.
Another assay concerns UACC-257 melanoma. Particulars: 10 µM unless noted.
A further assay concerns M14 melanoma. Particulars: 10 µM unless noted.
The next assay concerns HCT-15 colon. Particulars: 10 µM unless noted.
The subject of a further assay is HT29 colon. Conditions: 10 µM unless noted.
The subject of a further assay is SNB-75 CNS. Particulars: 10 µM unless noted.
A further assay concerns SNB-19 CNS. Particulars: 10 µM unless noted.
Another assay has as its system U251 CNS. Particulars: 10 µM unless noted.
The next assay relates to PC-3 prostate. Particulars: 10 µM unless noted.
For another assay, the system named is SK-MEL-5 melanoma. Conditions: 10 µM unless noted.
In a further assay the test system is UACC-62 melanoma. Particulars: 10 µM unless noted.
The test system of another assay is LOX IMVI melanoma. Conditions: 10 µM.
Another assay deals with SK-MEL-28 melanoma. Conditions: 10 µM unless noted.

The panel holds about 83,000 compounds, 20% with a hit somewhere; the sample as a whole holds those more often.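 The endpoint reported here, percent growth, reads 100 for growth as untreated, 0 for no net growth and -100 for all cells dead.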 A number with no mark means an inactive call. Activity calls are given as the source filed them. How the source made its calls: active means growth percent below 10; inactive means the rest.

For `O=C(CSc1nc2ccccc2c(=O)[nH]1)NCCN1CCCCC1`, the growth in the assay on DU-145 prostate is 106%; in the assay with K-562 leukemia, 98.9%; in the assay on MALME-3M melanoma, 97.3%; with MDA-MB-231 breast it was 100%; in the assay with RXF 393 renal, 115%; with SF-268 CNS it was 92.9%. Also, the growth in the assay on SF-295 CNS is 103%; in the assay with SF-539 CNS, 91%; in the assay with UACC-257 melanoma it was 97.3%; in the assay with M14 melanoma, 94.4%; in the assay on HCT-15 colon, 97.5%; with HT29 colon, 108%. In addition, the growth is 79.1% in the assay on SNB-75 CNS; 94.6% in the assay on SNB-19 CNS; 98.7% in the assay on U251 CNS; 91.2% in the assay on PC-3 prostate; 100% with SK-MEL-5 melanoma; 90.7% in the assay with UACC-62 melanoma. In addition, the results for the growth with LOX IMVI melanoma and in the assay with SK-MEL-28 melanoma were 98.3% and 98.7%, respectively.
Turning to `COc1ccc2[nH]cc(-c3nnc(N)nc3-c3cn(C)c4ncc(Br)cc34)c2c1`, the growth in the assay with DU-145 prostate was 93%; with K-562 leukemia it was 52.5%; with MALME-3M melanoma, 121%; with MDA-MB-231 breast, 45.8%; in the assay on RXF 393 renal, 27.1%; in the assay with SF-268 CNS it was 81.4%. Also, the growth is 83.1% in the assay on SF-295 CNS; 66.5% in the assay on SF-539 CNS; 106% in the assay with UACC-257 melanoma; 105% in the assay with M14 melanoma; 68.5% with HCT-15 colon; 82.6% in the assay on HT29 colon. The growth with SNB-75 CNS was 31.7%; in the assay on SNB-19 CNS, 69.6%; in the assay on U251 CNS, 75.1%; with PC-3 prostate it was 72.9%; with SK-MEL-5 melanoma it was 85.7%; in the assay on UACC-62 melanoma, 68.5%. The growth in the assay with LOX IMVI melanoma was 71.9%; with SK-MEL-28 melanoma it was 54%.
In the case of `COc1cc2oc(-c3cccc(C(=O)Nc4ccc(Cl)cc4)c3)cc(=O)c2c(OCCNC(=O)[C@H](CO)NC(=O)OC(C)(C)C)c1OC`, the growth is 32.2% in the assay on DU-145 prostate; 11.3% in the assay on K-562 leukemia; 20% in the assay on MALME-3M melanoma; 2.74% (active) in the assay with MDA-MB-231 breast; -25.7% (active) with RXF 393 renal; 41.4% in the assay with SF-268 CNS. Besides, the growth is -16.4% (active) in the assay with SF-295 CNS; -54.2% (active) in the assay with SF-539 CNS; -41.7% (active) in the assay on UACC-257 melanoma; -7.57% (active) in the assay with M14 melanoma; 16.5% with HCT-15 colon; -26.9% (active) in the assay on HT29 colon. Also, the growth was 74.5% in the assay with SNB-75 CNS; 29.7% in the assay on SNB-19 CNS; 24% with U251 CNS; 12.9% with PC-3 prostate; -75.2% (active) in the assay on SK-MEL-5 melanoma; 7.14% (active) with UACC-62 melanoma. The values for the growth in the assay on LOX IMVI melanoma and in the assay with SK-MEL-28 melanoma were -67.5% (active) and -23.8% (active), respectively.
As to `COc1cc(-c2nc3ccc(C)cc3[nH]2)ccc1OCc1nnc(-c2ccc(Br)cc2)o1`, the growth with DU-145 prostate is 58.3%; in the assay with K-562 leukemia, 3.01% (active); in the assay on MALME-3M melanoma, 45%; with MDA-MB-231 breast, 12.9%; with RXF 393 renal, 25.2%; with SF-268 CNS it was 54.8%. For the same molecule, the growth is -54.1% (active) with SF-295 CNS; -82.7% (active) in the assay on SF-539 CNS; -15.4% (active) in the assay with UACC-257 melanoma; 31.2% in the assay with M14 melanoma; 19.2% with HCT-15 colon; -53.7% (active) in the assay with HT29 colon. Moreover, the growth was 85.7% in the assay on SNB-75 CNS; 57.7% with SNB-19 CNS; 5.13% (active) in the assay with U251 CNS; 27.9% in the assay on PC-3 prostate; 20.2% in the assay on SK-MEL-5 melanoma; 19.9% with UACC-62 melanoma. Besides, the values for the growth with LOX IMVI melanoma and in the assay with SK-MEL-28 melanoma were 77.1% and 27.1%, respectively.
Regarding `CC1(C)CC[C@]2(C(=O)O)CC[C@]3(C)C(=CCC4[C@@]5(C)C[C@@H](O)[C@@H]6OC(c7ccc(F)cc7)OC[C@@]6(C)C5CC[C@]43C)C2C1` (stereo not given in full), the growth with DU-145 prostate is 28.7%; with K-562 leukemia, 14.9%; with MALME-3M melanoma, 39%; with MDA-MB-231 breast it was 50.6%; in the assay with RXF 393 renal, 42.8%; in the assay with SF-268 CNS, 41.3%. In addition, the growth with SF-295 CNS was 32.7%; in the assay with SF-539 CNS it was 50.8%; in the assay with UACC-257 melanoma it was 42.3%; in the assay on M14 melanoma it was 40.4%; with HCT-15 colon, 13.4%; with HT29 colon it was 25.4%. Also, the growth in the assay with SNB-75 CNS was 82.3%; in the assay with SNB-19 CNS it was 34.9%; in the assay on U251 CNS it was 14.7%; with PC-3 prostate it was 17.6%; with SK-MEL-5 melanoma, 17.2%; with UACC-62 melanoma, 45.5%. The growth in the assay with LOX IMVI melanoma was 19.9%; in the assay on SK-MEL-28 melanoma it was 53.9%.
On to `C#CCOc1cc(N(CC)CC)ccc1C(C(=O)NC(C)(C)C)N(C(=O)C1CCc2cc(F)ccc2O1)c1ccccc1Br` (stereo not given), for which the growth is 74% in the assay with DU-145 prostate; 31.3% in the assay on K-562 leukemia; 77.4% in the assay with MALME-3M melanoma; 63% in the assay with MDA-MB-231 breast; 81.6% in the assay on RXF 393 renal; 62.1% in the assay with SF-268 CNS. Also, the growth in the assay with SF-295 CNS was 62.8%; with SF-539 CNS, 72.5%; in the assay with UACC-257 melanoma, 60%; in the assay with M14 melanoma it was 55.5%; in the assay on HCT-15 colon, 50.2%; with HT29 colon it was 51.1%. Moreover, the growth is 97.5% in the assay with SNB-75 CNS; 56.5% in the assay on SNB-19 CNS; 48.6% in the assay on U251 CNS; 27.3% with PC-3 prostate; 56.8% with SK-MEL-5 melanoma; 40.8% with UACC-62 melanoma. For the same molecule, the growth in the assay on LOX IMVI melanoma is 31.7%; with SK-MEL-28 melanoma it was 64.8%.
`COc1ccc(/C=C/c2nc3ccccc3nc2Nc2cccc(C)c2)cc1`: the growth was 108% in the assay with DU-145 prostate; 84.2% with K-562 leukemia; 115% with MALME-3M melanoma; 88.5% in the assay on MDA-MB-231 breast; 109% in the assay on RXF 393 renal; 96.8% with SF-268 CNS. The growth was 127% with SF-295 CNS; 103% in the assay on SF-539 CNS; 112% in the assay on UACC-257 melanoma; 99.6% with M14 melanoma; 104% with HCT-15 colon; 101% with HT29 colon. Besides, the growth is 99% in the assay with SNB-75 CNS; 98.5% with SNB-19 CNS; 96.1% in the assay with U251 CNS; 96.5% in the assay with PC-3 prostate; 95.7% in the assay with SK-MEL-5 melanoma; 83.4% in the assay on UACC-62 melanoma. Further, the growth in the assay with LOX IMVI melanoma and in the assay with SK-MEL-28 melanoma was 108% each time.
Take `Nc1nc(-c2ccccc2)c(N=Nc2ccc([N+](=O)[O-])cc2Cl)s1`: the growth in the assay on DU-145 prostate is 95.4%; with K-562 leukemia, 67.3%; with MALME-3M melanoma, 108%; with MDA-MB-231 breast, 87.8%; in the assay with RXF 393 renal it was 109%; with SF-268 CNS, 90.2%. Also, the growth is 92.1% in the assay with SF-295 CNS; 96.5% in the assay with SF-539 CNS; 61.6% with UACC-257 melanoma; 92.9% in the assay on M14 melanoma; 68.1% in the assay on HCT-15 colon; 96.2% with HT29 colon. Further, the growth with SNB-75 CNS is 85.7%; in the assay on SNB-19 CNS, 96.3%; in the assay with U251 CNS, 82.5%; in the assay with PC-3 prostate, 77.7%; in the assay with SK-MEL-5 melanoma it was 42.5%; in the assay with UACC-62 melanoma, 57.8%. Besides, the growth in the assay with LOX IMVI melanoma was 98%; in the assay with SK-MEL-28 melanoma, 89.1%.

Source of the values: PubChem BioAssay (NCI).
